# Reference: PubChem BioAssay (EPA / NIEHS)
# Inconclusive results are not listed. Activity calls are given as the source filed them. Rule for the calls, unless noted: active = hit-call score of the fitted dose curve at least 0.9, where 1 is the maximum; inconclusive = response in the unintended direction; inactive = score below 0.9.
# Assays:
# [1] = target: Androgen Receptor/SRC-1 Co-activator, AR (gene 367) (UniProt P10275); experiment: OT_AR_ARSRC1_0480: Odyssey Thera (OT) 8-hour HEK293T Protein-Complementation Assay for Androgen Receptor/SRC-1 Co-activator (AID 2283354);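 note: hits raise the complementation signal above DMSO so AC50 marks enhancers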
# Chain of Androgen Receptor/SRC-1 Co-activator, AR (gene 367) (P10275 whole entry, looked up): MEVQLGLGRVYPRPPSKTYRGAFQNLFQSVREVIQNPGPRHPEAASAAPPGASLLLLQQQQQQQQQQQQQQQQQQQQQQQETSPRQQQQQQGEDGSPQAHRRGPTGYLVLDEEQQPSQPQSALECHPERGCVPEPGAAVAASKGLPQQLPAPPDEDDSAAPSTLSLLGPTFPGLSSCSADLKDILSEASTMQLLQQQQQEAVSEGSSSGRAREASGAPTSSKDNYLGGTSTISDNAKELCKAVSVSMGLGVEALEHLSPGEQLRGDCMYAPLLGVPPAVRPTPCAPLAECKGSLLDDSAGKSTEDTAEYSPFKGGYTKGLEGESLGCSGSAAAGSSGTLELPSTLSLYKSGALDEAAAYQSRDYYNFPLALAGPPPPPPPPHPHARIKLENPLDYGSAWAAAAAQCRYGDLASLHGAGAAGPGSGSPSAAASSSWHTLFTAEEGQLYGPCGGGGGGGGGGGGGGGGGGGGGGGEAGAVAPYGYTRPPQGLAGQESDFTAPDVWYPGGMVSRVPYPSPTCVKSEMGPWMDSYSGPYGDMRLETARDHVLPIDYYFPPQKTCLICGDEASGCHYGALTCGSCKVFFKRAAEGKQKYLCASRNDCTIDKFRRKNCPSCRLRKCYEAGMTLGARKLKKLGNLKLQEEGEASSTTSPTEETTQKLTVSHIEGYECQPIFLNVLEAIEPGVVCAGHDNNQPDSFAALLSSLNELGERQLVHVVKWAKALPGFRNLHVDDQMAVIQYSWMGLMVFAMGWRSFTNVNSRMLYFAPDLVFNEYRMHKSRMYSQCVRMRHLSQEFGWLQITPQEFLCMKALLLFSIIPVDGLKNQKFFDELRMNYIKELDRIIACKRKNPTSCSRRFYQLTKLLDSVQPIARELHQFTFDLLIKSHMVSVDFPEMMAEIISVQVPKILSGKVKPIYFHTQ
# Method in brief: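 Reconstituted split-Venus YFP signal from AR–SRC-1 interaction, read by imaging 8 h post-dose in stable HEK293T lines. The 488 nm nucleus-to-cytoplasm ratio (≥400 cells/image) was fitted upward against DMSO.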
# [2] = target: Estrogen receptor beta (Homo sapiens) (UniProt Q92731); experiment: OT_ER_ERbERb_0480: Odyssey Thera (OT) 8-hour HEK293T Protein-Complementation Assay for Estrogen Receptor-beta/-beta Homodimer (AID 2283357);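 note: active means signal gain over DMSO baseline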
# Chain of Estrogen receptor beta (Homo sapiens) (Q92731 whole entry, looked up, the tested form may be a part): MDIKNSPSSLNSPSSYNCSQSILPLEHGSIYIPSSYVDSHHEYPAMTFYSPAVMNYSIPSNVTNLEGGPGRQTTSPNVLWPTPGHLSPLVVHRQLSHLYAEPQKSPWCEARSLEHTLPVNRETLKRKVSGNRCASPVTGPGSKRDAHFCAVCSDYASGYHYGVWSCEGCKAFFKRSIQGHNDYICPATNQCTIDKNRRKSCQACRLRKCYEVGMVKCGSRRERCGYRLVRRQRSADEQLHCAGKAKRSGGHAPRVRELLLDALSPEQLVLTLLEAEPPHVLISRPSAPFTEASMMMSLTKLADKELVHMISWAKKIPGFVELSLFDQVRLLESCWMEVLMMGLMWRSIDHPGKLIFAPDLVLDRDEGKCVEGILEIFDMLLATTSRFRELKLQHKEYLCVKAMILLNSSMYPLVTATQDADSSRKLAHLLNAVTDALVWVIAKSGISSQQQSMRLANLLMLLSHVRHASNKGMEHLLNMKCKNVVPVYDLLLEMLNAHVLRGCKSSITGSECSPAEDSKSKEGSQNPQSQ
# Method in brief: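 ER-beta LBD homodimer PCA stably expressed in HEK293T; 8 h compound exposure, then formaldehyde fixation and Draq5 staining. Gain in nuclear/cytoplasmic fluorescence intensity versus DMSO vehicle, read on laser scanning cytometer.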
# [3] = target: human Thyroid Receptor Alpha (TRa), THRA (gene 7067) (UniProt P10827); experiment: NVS_NR_hTRa_Antagonist: NovaScreen (NVS) Nuclear Receptor Binding Assay for human Thyroid Receptor Alpha Antagonism (TRa) (AID 2283362);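 note: activity is loss of signal relative to DMSO baseline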
# Chain of human Thyroid Receptor Alpha (TRa), THRA (gene 7067) (P10827 whole entry, looked up): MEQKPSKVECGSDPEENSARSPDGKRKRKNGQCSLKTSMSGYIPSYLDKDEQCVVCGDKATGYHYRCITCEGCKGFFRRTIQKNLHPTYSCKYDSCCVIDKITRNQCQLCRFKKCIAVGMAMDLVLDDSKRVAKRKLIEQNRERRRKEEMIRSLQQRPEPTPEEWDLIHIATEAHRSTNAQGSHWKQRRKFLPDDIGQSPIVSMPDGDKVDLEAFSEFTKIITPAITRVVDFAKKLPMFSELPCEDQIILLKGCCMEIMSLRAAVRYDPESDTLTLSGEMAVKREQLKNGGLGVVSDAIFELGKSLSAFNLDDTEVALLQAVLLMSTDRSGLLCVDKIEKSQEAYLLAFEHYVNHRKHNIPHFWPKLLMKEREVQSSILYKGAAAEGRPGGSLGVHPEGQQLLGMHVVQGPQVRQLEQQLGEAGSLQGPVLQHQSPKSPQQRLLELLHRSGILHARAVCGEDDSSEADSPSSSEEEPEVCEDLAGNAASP
# Method in brief: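 Chemicals were first screened in duplicate at 25 uM, then actives were retested in concentration series. Binding to the extracted receptor was measured 1 h after dosing by AlphaLISA chemiluminescence, with decreased signal versus DMSO scored as activity.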
# [4] = target: Estrogen receptor beta (Homo sapiens) (UniProt Q92731); experiment: OT_ER_ERbERb_1440: Odyssey Thera (OT) 24-hour HEK293T Protein-Complementation Assay for Estrogen Receptor-beta/-beta Homodimer (AID 2283380);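 note: scored as signal increase over DMSO baseline for both agonists and antagonists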
# Method in brief: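 Fluorescence increase, nuclear for agonists or whole-cell for antagonists, relative to DMSO vehicle, quantified by laser scanning cytometer after fixation and Draq5 staining. Readout from 24 h treatment of HEK293T cells carrying complementation-paired ER beta LBD (aa 310-547).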
# [5] = target: human Peroxisome Proliferator-activated Receptor alpha (PPARa), PPARA (gene 5465) (UniProt Q07869); experiment: NVS_NR_hPPARa: NovaScreen (NVS) Nuclear Receptor Binding Assay for human Peroxisome Proliferator-activated Receptor alpha (PPARa) (AID 2283359);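 note: activity means loss of TR-FRET signal versus DMSO baseline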
# Chain of human Peroxisome Proliferator-activated Receptor alpha (PPARa), PPARA (gene 5465) (Q07869 whole entry, looked up): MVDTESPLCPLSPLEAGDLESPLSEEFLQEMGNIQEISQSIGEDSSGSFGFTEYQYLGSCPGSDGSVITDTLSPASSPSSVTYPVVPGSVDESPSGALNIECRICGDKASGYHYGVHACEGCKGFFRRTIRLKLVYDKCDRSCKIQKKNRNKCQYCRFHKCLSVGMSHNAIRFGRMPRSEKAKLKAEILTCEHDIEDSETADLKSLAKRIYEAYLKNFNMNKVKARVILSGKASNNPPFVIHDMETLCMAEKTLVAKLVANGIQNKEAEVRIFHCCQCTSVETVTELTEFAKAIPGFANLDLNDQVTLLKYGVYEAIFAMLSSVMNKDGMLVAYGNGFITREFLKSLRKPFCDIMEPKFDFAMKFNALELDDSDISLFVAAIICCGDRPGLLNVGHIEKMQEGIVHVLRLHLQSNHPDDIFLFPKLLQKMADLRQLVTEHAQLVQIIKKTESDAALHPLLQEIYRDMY
# Method in brief: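 Loss of TR-FRET binding signal relative to DMSO was measured 1 h after chemical addition to extracted receptor protein. Chemicals were first tested in duplicate at 25 uM, and actives were followed up in concentration series.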
# [6] = target: Nuclear receptor subfamily 1 group I member 2 (Homo sapiens) (UniProt O75469); experiment: NVS_NR_hPXR: NovaScreen (NVS) Nuclear Receptor Binding Assay for human Pregnane X Receptor (PXR) (AID 2283365);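 note: a drop in FRET signal versus DMSO baseline means the compound binds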
# Chain of Nuclear receptor subfamily 1 group I member 2 (Homo sapiens) (O75469 whole entry, looked up): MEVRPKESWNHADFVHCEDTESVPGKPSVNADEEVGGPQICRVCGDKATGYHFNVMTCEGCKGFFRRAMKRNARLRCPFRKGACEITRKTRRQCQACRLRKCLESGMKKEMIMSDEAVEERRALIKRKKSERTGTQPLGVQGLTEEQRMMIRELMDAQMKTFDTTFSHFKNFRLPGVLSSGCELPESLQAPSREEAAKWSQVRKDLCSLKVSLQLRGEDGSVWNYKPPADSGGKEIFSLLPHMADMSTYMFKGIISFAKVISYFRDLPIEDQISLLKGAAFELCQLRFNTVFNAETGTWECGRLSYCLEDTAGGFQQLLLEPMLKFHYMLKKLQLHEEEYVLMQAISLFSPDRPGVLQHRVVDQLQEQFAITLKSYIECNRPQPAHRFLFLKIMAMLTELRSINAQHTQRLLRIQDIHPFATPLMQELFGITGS
# Method in brief: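 Binding was measured by time-resolved fluorescence resonance energy transfer after a 2 h exposure of extracted human PXR protein without cells. Compounds were first tested at 25 uM in duplicate, with concentration series for actives; DMSO defined baseline.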
# [7] = target: Estrogen receptor (Homo sapiens) (UniProt P03372); experiment: OT_ER_ERaERa_1440: Odyssey Thera (OT) 24-hour HEK293T Protein-Complementation Assay for Estrogen Receptor-alpha/-alpha Homodimer (AID 2283349);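 note: hits raise fluorescence above DMSO for agonists and antagonists alike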
# Chain of Estrogen receptor (Homo sapiens) (P03372 whole entry, looked up, the tested form may be a part): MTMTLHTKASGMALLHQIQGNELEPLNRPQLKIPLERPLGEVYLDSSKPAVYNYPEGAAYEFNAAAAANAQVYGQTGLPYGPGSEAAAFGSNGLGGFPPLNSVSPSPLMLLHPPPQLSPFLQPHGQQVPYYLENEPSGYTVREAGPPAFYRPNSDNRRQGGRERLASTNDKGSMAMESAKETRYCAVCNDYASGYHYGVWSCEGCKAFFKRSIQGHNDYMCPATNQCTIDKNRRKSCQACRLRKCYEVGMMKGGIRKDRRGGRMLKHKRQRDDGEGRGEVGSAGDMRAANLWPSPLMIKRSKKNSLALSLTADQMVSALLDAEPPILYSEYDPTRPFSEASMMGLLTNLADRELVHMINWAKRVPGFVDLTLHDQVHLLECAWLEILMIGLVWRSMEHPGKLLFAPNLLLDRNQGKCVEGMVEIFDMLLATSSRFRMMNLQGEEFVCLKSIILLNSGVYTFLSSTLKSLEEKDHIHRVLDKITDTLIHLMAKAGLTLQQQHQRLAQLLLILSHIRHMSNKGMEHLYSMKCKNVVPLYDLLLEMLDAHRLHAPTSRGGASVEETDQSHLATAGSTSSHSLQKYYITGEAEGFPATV
# Method in brief: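 HEK293T, stable ERα LBD (aa 310-547) homodimer PCA; 24 h compound exposure; mean fluorescence intensity (nuclear for agonists, nuclear plus cytoplasmic for antagonists) vs vehicle; positive fitting direction, DMSO baseline.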
# [8] = target: Estrogen receptor (Homo sapiens) (UniProt P03372); experiment: OT_ER_ERaERa_0480: Odyssey Thera (OT) 8-hour HEK293T Protein-Complementation Assay for Estrogen Receptor-alpha/-alpha Homodimer (AID 2283351);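 note: rise in fluorescence from reassembled reporter fragments on ERα LBD homodimer in nucleus or whole cell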
# Method in brief: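 Read-out: fluorescence intensity rise relative to DMSO, nuclear for agonists, nuclear plus cytoplasmic for antagonists. Construct is the ERα LBD (aa 310-547) homodimer fragment-complementation pair, stably expressed in HEK293T; exposure 8 h.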
# [9] = target: mouse Estrogen Receptor alpha (Era), Esr1 (gene 13982) (UniProt P19785); experiment: NVS_NR_mERa: NovaScreen (NVS) Nuclear Receptor Binding Assay for mouse Estrogen Receptor alpha (Era) (AID 2283378);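 note: hit means loss of bound radioligand signal relative to DMSO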
# Method in brief: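 Test chemicals competed against a specific radioligand for binding to cell-free mouse Era. Duplicate wells at 25 uM were read 18 hours later by filter-based radiodetection, with loss of signal against DMSO scored as activity.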
# [10] = target: Estrogen receptor (Homo sapiens) (UniProt P03372); experiment: OT_ERa_GFPERaERE_0480: Odyssey Thera (OT) 8-hour HeLa Transcription Induction Assay for Estrogen Receptor (AID 2283381; active = hit-call score of the fitted dose curve at least 0.9, where 1 is the maximum; inactive = score below 0.9)
# Method in brief: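 GFP-ERE reporter, HeLa, 8 h exposure. Readout: fluorescence microscopy, high-content image analysis. Fit direction positive vs DMSO negative control.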
# [11] = target: Estrogen receptor (Homo sapiens) (UniProt P03372); experiment: OT_ERa_GFPERaERE_0120: Odyssey Thera (OT) 2-hour HeLa Transcription Induction Assay for Estrogen Receptor (AID 2283382)
# Method in brief: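 Fluorescence microscopy read-out: inducible fluorescent protein reporter in HeLa cells, imaged 2 h post-dose. Signal increase over DMSO negative control fitted as single primary endpoint via high content image analysis.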
# [12] = target: Glucocorticoid receptor (Homo sapiens) (UniProt P04150); experiment: NVS_NR_hGR: NovaScreen (NVS) Nuclear Receptor Binding Assay for human Glucocorticoid Receptor (GR) (AID 2283363);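 note: activity is loss of specific radioligand binding signal relative to DMSO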
# Chain of Glucocorticoid receptor (Homo sapiens) (P04150 whole entry, looked up): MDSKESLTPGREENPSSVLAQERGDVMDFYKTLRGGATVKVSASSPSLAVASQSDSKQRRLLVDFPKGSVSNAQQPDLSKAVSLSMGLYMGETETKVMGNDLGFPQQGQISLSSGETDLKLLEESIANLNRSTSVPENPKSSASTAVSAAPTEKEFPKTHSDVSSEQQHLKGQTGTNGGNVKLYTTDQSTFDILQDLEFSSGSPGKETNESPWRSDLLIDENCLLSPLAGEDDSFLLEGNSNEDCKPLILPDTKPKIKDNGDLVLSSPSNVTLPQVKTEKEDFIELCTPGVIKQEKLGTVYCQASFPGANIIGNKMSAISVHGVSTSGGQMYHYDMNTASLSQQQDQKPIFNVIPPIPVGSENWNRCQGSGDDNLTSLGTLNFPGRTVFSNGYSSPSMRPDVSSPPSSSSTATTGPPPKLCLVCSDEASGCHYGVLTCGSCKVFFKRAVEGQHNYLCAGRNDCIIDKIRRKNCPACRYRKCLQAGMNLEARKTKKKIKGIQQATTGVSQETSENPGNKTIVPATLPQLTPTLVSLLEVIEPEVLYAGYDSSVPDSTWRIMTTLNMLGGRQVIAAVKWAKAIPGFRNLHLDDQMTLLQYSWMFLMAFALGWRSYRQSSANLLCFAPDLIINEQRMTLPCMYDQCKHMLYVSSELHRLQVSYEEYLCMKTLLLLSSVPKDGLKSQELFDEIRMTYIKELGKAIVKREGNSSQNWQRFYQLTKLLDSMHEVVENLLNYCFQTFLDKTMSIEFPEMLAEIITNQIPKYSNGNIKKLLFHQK
# Method in brief: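 Compounds first tested in duplicate at 25 uM, actives followed up in concentration series. Binding to extracted GR protein measured as competitive radioligand displacement, filter scintillation read 16 h post-dosing, normalised to DMSO.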
# [13] = target: rat Androgen Receptor (AR), Ar (gene 24208) (UniProt P15207); experiment: NVS_NR_rAR: NovaScreen (NVS) Nuclear Receptor Binding Assay for rat Androgen Receptor (AR) (AID 2283366)
# Method in brief: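 Actives from a duplicate single-concentration (25 uM) primary run went on to concentration series. Displacement of radioligand was counted by filtration and scintillation, 18 h post-dose, using prostate extracts from testosterone-pretreated rats, with DMSO as baseline.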
# [14] = target: human Dopamine Transporter (DAT), SLC6A3 (gene 6531) (UniProt Q01959); experiment: NVS_TR_hDAT: NovaScreen (NVS) Transporter Assay for human Dopamine Transporter (DAT) (AID 2283374);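 note: activity means loss of bound radioligand signal relative to DMSO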
# Chain of human Dopamine Transporter (DAT), SLC6A3 (gene 6531) (Q01959 whole entry, looked up): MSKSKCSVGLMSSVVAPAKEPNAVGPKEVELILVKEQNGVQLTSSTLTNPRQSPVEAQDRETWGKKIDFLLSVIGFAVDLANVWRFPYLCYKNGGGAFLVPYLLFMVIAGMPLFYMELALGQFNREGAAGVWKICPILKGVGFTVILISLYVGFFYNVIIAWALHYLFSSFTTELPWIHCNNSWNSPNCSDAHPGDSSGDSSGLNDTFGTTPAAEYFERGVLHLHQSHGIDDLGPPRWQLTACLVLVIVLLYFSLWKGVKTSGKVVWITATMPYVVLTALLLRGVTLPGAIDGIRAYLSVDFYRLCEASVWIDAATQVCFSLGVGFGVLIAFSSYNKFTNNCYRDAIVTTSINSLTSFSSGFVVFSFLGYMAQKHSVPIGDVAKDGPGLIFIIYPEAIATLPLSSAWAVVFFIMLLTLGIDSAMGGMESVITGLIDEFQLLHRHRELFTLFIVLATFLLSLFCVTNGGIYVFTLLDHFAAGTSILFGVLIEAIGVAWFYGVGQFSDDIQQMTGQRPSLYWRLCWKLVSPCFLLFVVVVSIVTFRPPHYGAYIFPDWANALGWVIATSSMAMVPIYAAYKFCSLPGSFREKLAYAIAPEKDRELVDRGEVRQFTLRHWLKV
# Method in brief: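 Duplicate single-point screening at 25 uM preceded concentration-series follow-up of actives. Binding was measured by competitive displacement of a radioligand from DAT protein, filter-counted by scintillation 1 h after dosing. Decrease relative to DMSO taken as activity.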
# [15] = target: rat Mineralocorticoid Receptor (MR), Nr3c2 (gene 25672) (UniProt P22199); experiment: NVS_NR_rMR: NovaScreen (NVS) Nuclear Receptor Binding Assay for rat Mineralocorticoid Receptor (MR) (AID 2283355)
# Method in brief: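 Primary HTS ran in duplicate at a single 25 uM concentration, with concentration-series follow-up for actives. Receptor source: adrenalectomized rat brain supernatant, cell-free. Radioligand displacement read by scintillation at 24 h, relative to DMSO baseline.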
smiles,measurement,setting,value
CCN(CC)c1ccc(C(=C2C=CC(=[N+](CC)CC)C=C2)c2ccc(S(=O)(=O)O)cc2S(=O)(=O)[O-])cc1,outcome,[1],inactive
same,outcome,[2],inactive
same,AC50,[3],8030 nM (active)
same,outcome,[4],inactive
OC1OC[C@@H](O)[C@H](O)[C@H]1O (some centres undefined),outcome,[2],inactive
same,outcome,[4],inactive
CCCCCOC(=O)CCC,outcome,[2],inactive
same,outcome,[5],inactive
same,outcome,[4],inactive
COc1ccc(O)cc1,outcome,[2],inactive
same,outcome,[3],inactive
same,outcome,[4],inactive
c1ccc2[nH]ccc2c1,outcome,[1],inactive
same,outcome,[2],inactive
same,outcome,[3],inactive
same,outcome,[6],inactive
same,outcome,[4],inactive
CCCCCCCCCC=O,outcome,[7],inactive
same,outcome,[8],inactive
same,outcome,[9],inactive
same,outcome,[4],inactive
same,outcome,[10],inactive
same,outcome,[11],inactive
CC(C)(C#N)c1cc(Cn2cncn2)cc(C(C)(C)C#N)c1,outcome,[2],inactive
same,outcome,[6],inactive
same,outcome,[4],inactive
CC(C)(C)C(=O)c1ccccc1,outcome,[7],inactive
same,outcome,[8],inactive
same,outcome,[10],inactive
same,outcome,[11],inactive
CCCCC[Si](OCC)(OCC)OCC,outcome,[1],inactive
same,outcome,[2],inactive
same,outcome,[5],inactive
same,outcome,[6],inactive
same,outcome,[4],inactive
CCCCCCCCCCCCCOS(=O)(=O)O,outcome,[1],inactive
same,outcome,[2],inactive
same,AC50,[5],2100 nM (active)
same,AC50,[12],2940 nM (active)
same,outcome,[6],inactive
same,AC50,[13],1700 nM (active)
same,outcome,[4],inactive
CCCOCC(C)O (centres undefined),outcome,[1],inactive
CCCCCC(CO)CCC (centres undefined),outcome,[2],inactive
same,outcome,[4],inactive
C=C(C)C(=O)O,outcome,[7],inactive
same,outcome,[8],inactive
same,outcome,[4],inactive
same,outcome,[10],inactive
same,outcome,[11],inactive
CCCCC(CC)COC(=O)/C=C\C(=O)OCC(CC)CCCC (centres undefined),outcome,[2],inactive
same,outcome,[4],inactive
OCCOCCOCCOCCO,outcome,[7],inactive
same,outcome,[2],inactive
same,outcome,[4],inactive
same,outcome,[10],inactive
same,outcome,[11],inactive
O=C(Cl)c1cccc(C(=O)Cl)c1,outcome,[2],inactive
same,outcome,[14],inactive
same,outcome,[4],inactive
CCCC/C=C\CCCCCCCCCC=O,outcome,[2],inactive
same,outcome,[6],inactive
same,outcome,[4],inactive
CCCCOCCOCCOCCOCCO,outcome,[7],inactive
same,outcome,[2],inactive
same,outcome,[4],inactive
same,outcome,[10],inactive
same,outcome,[11],inactive
CC(=O)O[C@]1(C(C)=O)CC[C@H]2[C@@H]3C[C@H](C)C4=CC(=O)CC[C@]4(C)[C@H]3CC[C@@]21C,AC50,[15],569 nM (active)
same,AC50,[12],1.14 nM (active)
C=CCOc1nc(OCC=C)nc(OCC=C)n1,outcome,[2],inactive
same,AC50,[4],25500 nM (active)
COc1c(Cl)c(Cl)c(Cl)c(Cl)c1Cl,AC50,[2],41800 nM (active)
same,outcome,[6],inactive
same,outcome,[4],inactive
CC(=O)OCCC(C)CC(C)(C)C (centres undefined),outcome,[7],inactive
same,outcome,[8],inactive
same,outcome,[10],inactive
same,outcome,[11],inactive
